# Data from the supplement of paper PMC11219838.
# A number with no mark means an inactive call.
# System: Caenorhabditis elegans L1 (N2)
# Assay: survival and reproduction score of C. elegans L1 (0: 0-10 living worms, 1: 11-20, 2: 21-50, 3: >50, 4: overgrown) (score 0-4); higher = more worms, less nematicidal, active = 1 or less; extreme values may be limits of the assay
# Conditions: 60 µM; 6 days; temperature: 20 °C
# In short: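 Each 96-well well received about 20 synchronized N2 L1 worms of C. elegans, E. coli HB101 and liquid NGM, plus compound pinned to 60 µM final (0.6% v/v DMSO). Sealed plates were incubated with shaking at 200 rpm, 20 °C, for 6 days. Survival and reproduction were rated under a dissection microscope as an ordinal score of living worms per well, averaged across biological replicates. The scale spanned 0 (0–10 worms) to 4 (overgrown, starved), and there were two replicates.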
row,Structure (SMILES),survival and reproduction score
1,COc1ccc(-c2noc(-c3ccccc3C(=O)Nc3cccc(C)c3C)n2)cc1,4
2,Cc1cccc(-c2noc(-c3cc(Cl)ccc3Cl)n2)c1,2
3,Clc1ccc(SCc2nc(-c3cccnc3)no2)cc1,2.5
4,Cc1cccc(OC(C)c2nc(-c3ccncc3)no2)c1 (centres undefined),4
5,Cc1ccccc1-c1nc(-c2ccc(Cl)cc2)no1,0 (active)
6,CC(=O)c1cccc(NC(=O)CSc2nnc(-c3ccccc3)o2)c1,4
7,CCCCC(=O)Nc1ccccc1-c1nc(-c2ccncc2)no1,4
8,Cc1ccc(CSc2nnc(-c3ccncc3)o2)cc1,4
9,Cc1cc(C)c(OCc2nc(-c3ccncc3)no2)c(C)c1,4
10,O=C(Nc1ccc(-c2noc(-c3ccc(F)cc3)n2)cc1)c1ccc(Br)o1,1 (active)
11,COc1ccc(-c2nnc(SCC(=O)Nc3ccc(Br)cc3C(C)C)o2)cc1,4
12,O=C(CSc1nnc(-c2ccncc2)o1)Nc1ccc(Cl)cc1Cl,4
13,Ic1cccc(-c2nc(-c3cccnc3)no2)c1,4
14,Brc1ccc(-c2nc(-c3ccncc3)no2)cc1,0 (active)
15,CCc1nnc(NC(=O)CSc2nnc(-c3cccc(C)c3)o2)s1,4
16,O=C(Nc1ccccc1-c1nc(-c2cccnc2)no1)c1cccc(Cl)c1,4
17,Cc1ccc(C(=O)Nc2ccccc2-c2nc(-c3cccnc3)no2)cc1C,4
18,Clc1ccc(-c2noc(-c3ccccc3Cl)n2)cc1,3
19,Cc1ccoc1-c1nnc(-c2ccco2)o1,3.5
